Compounds without any hit were thinned out: in the full panel of roughly 83,000, 20% have a hit.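 Plates (96-well) were seeded with cells, treated with compound at one concentration, and incubated for 48 hours before percent growth was determined.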 A number with no mark means an inactive call. Calls of active or inactive are those of the source. Rule for the calls: active = growth percent below 10; inactive = the rest.
Columns and labels:
Assay in all cases: NCI-60 one-dose screen, 48 h (100 = growth as untreated, 0 = no growth, -100 = all killed)
Settings in all cases: 10 µM unless noted
RPMI-8226 leukemia = system: RPMI-8226 leukemia
OVCAR-8 ovarian = system: OVCAR-8 ovarian
OVCAR-5 ovarian = system: OVCAR-5 ovarian
OVCAR-4 ovarian = system: OVCAR-4 ovarian
SK-OV-3 ovarian = system: SK-OV-3 ovarian
IGROV1 ovarian = system: IGROV1 ovarian
OVCAR-3 ovarian = system: OVCAR-3 ovarian
HS 578T breast = system: HS 578T breast
NCI/ADR-RES ovarian = system: NCI/ADR-RES ovarian
T-47D breast = system: T-47D breast
BT-549 breast = system: BT-549 breast
MDA-MB-435 melanoma = system: MDA-MB-435 melanoma
SW-620 colon = system: SW-620 colon
MCF7 breast = system: MCF7 breast
HCT-116 colon = system: HCT-116 colon
HCC-2998 colon = system: HCC-2998 colon
KM12 colon = system: KM12 colon

Structure (SMILES) | growth (RPMI-8226 leukemia) | growth (OVCAR-8 ovarian) | growth (OVCAR-5 ovarian) | growth (OVCAR-4 ovarian) | growth (SK-OV-3 ovarian) | growth (IGROV1 ovarian) | growth (OVCAR-3 ovarian) | growth (HS 578T breast) | growth (NCI/ADR-RES ovarian) | growth (T-47D breast) | growth (BT-549 breast) | growth (MDA-MB-435 melanoma) | growth (SW-620 colon) | growth (MCF7 breast) | growth (HCT-116 colon) | growth (HCC-2998 colon) | growth (KM12 colon)
Cc1cccc(NC(=O)CSc2nc3ccccc3[nH]2)c1 | 99.8% | 103% | 106% | 93.2% | 95.9% | 97.6% | 107% | 90.7% | 98.4% | 88.9% | 104% | 103% | 101% | 92% | 107% | 102% | 100%
Cc1nn(-c2ccccc2)c(Cl)c1/C=C(/NC(=O)c1ccccc1)c1nc2ccccc2[nH]1 | 91.6% | 102% | 101% | 106% | 95.4% | 96.8% | 120% | 115% | 101% | 86.7% | 93.5% | 91.5% | 105% | 93.1% | 86.6% | 131% | 107%
CN(C)CCC=C1c2ccccc2C(C)(C)c2ccccc21 | 0.547% (active) | 88.9% | 59.4% | 76.5% | 99.7% | 61.3% | 80.1% | 50.8% | 77.6% | 81% | 94.5% | 66.9% | 86% | 81.2% | 53.1% | 10.4% | 76.9%
COc1cccc(C(=O)NCCCNc2cc(-c3cn(-c4ccccc4)nc3-c3cccc(OC)c3)ccn2)c1 | 25.3% | 26.7% | 82.1% | 37.9% | 48.8% | 58.9% | 53.3% | 47.5% | 22.1% | -4.96% (active) | 11% | 40.2% | 54.4% | 37.5% | 30.5% | 61.2% | 43.5%
CNC(=O)c1cc(Oc2cccc3nc(Nc4ccc(F)c(Cl)c4)ccc23)ccn1 | 54.1% | 44.8% | 91.9% | 40.1% | 70.1% | 44.5% | 64.6% | 70% | 57.4% | 66% | 62.9% | 60.5% | 20.3% | 35.1% | 17.6% | 101% | 63.5%
CCc1c2c(nc3ccc(OC(=O)OCc4ccc(B5OC(C)(C)C(C)(C)O5)cc4)cc13)-c1cc3c(c(=O)n1C2)COC(=O)[C@]3(O)CC | 8.86% (active) | 0.492% (active) | -16% (active) | 11.1% | 3.1% (active) | 6.81% (active) | -17.5% (active) | 20.7% | -0.875% (active) | 7.4% (active) | 13.2% | -28.3% (active) | 5.3% (active) | 2.63% (active) | 14.5% | 2.03% (active) | 0.859% (active)
O=C(Nc1ccc(Nc2ccncc2)cc1)c1ccc(C(=O)Nc2ccc(Nc3ccncc3)cc2)cc1 | 3.64% (active) | 74.5% | 51.1% | 68.1% | 68% | 75.8% | 111% | 88.2% | 109% | 33.8% | 123% | 48.8% | 42.2% | 26.8% | 32.7% | 87% | 47.4%
Cc1ccc(/C=C/c2c(C(=O)/C=C/c3ccc(C(F)(F)F)cc3)c(C)nc3ccccc23)cc1 | -26.8% (active) | 4.18% (active) | -39.6% (active) | -74.1% (active) | -47.5% (active) | -80.1% (active) | -86.3% (active) | -13.2% (active) | -0.26% (active) | -13.1% (active) | -30.6% (active) | -87.9% (active) | -43.2% (active) | -14.4% (active) | -56.8% (active) | -74.3% (active) | -70% (active)
Clc1cc(Cl)cc(Nc2ccc3cc(OCCCN4CCOCC4)ccc3n2)c1 | -2.42% (active) | 44.4% | 65.7% | 46.8% | 67.4% | 58% | 60% | 25% | 51% | 32% | 88.5% | 34.1% | -8.79% (active) | 8.56% (active) | 19.8% | -17.6% (active) | 8.59% (active)
COc1cc(/C=C2\C(=O)ON=C2C)cc(OC)c1OC | 95.9% | 99.7% | 99.3% | 104% | 98.9% | 101% | 101% | 92% | 100% | 97.9% | 112% | 102% | 97.7% | 97% | 104% | 94.5% | 100%
COc1ccc(/C=C/c2c(C(=O)/C=C/c3cccs3)c(C)nc3ccccc23)cc1 | 56.6% | 77% | 97% | 68.7% | 79.7% | 46% | 83.6% | 84.1% | 74.1% | 47.8% | 94.3% | 68.5% | 82.5% | 53.9% | 47.5% | 85.6% | 78.9%
COc1cc(C2CC(=O)Nc3c2c(C)nn3-c2nc3ccccc3[nH]2)cc2c1OCC(=O)N2 (centres undefined) | 74.1% | 34.9% | 101% | 73.2% | 28.6% | 60.4% | 13.6% | 26.7% | 93.2% | 83.6% | 65.9% | 48.5% | 52.4% | 56.9% | 107% | 103% | 70.8%
CCN(CC)CCCC(C)Nc1c2ccc(Cl)cc2nc2ccc(O)cc12 (centres undefined) | 21.8% | 30.1% | 74.3% | 24.6% | 58.1% | 53.8% | 54.8% | 58% | 77.3% | 49.7% | 64.8% | 27% | 24.5% | 6.22% (active) | 14.8% | 25.4% | 30.4%
COC(=O)[C@]12CC[C@@H](C)[C@H](C)[C@@H]1C1=CC[C@@H]3[C@@]4(C)C(C=O)=C[C@@](C)(COC(=O)c5ccco5)C4=CC[C@@]3(C)[C@]1(C)CC2 | 4.82% (active) | 19.6% | 8.46% (active) | 18.6% | 27.8% | 26.5% | -92.6% (active) | 3.14% (active) | 23.7% | -8.1% (active) | 5.64% (active) | -22.3% (active) | -7.67% (active) | 11.4% | -71.3% (active) | -7.04% (active) | 8.54% (active)
COc1ccc(-c2nc(SCC(=O)Nc3nc(-c4ccccc4)cs3)[nH]c(=O)c2C#N)cc1 | 93% | 101% | 84.6% | 109% | 81.6% | 88.3% | 107% | 78% | 95.5% | 84.3% | 92.4% | 101% | 97.4% | 96.4% | 86% | 87.5% | 108%
CC1(C)CC[C@]2(C(=O)N3CCOCC3)CC[C@]3(C)C(=CC[C@@H]4[C@@]5(C)CC[C@H](OC(=O)c6cccnc6)C(C)(C)[C@@H]5CC[C@]43C)[C@@H]2C1 | 35.5% | 76.6% | 75.5% | 60.7% | 88.2% | 69.7% | 53.2% | 86.7% | 89.9% | 54.7% | 72.3% | 70.2% | 45.4% | 67.4% | 31.8% | 58.7% | 53.5%
COc1cc(/C=C/C(=O)c2c(C)nc3ccccc3c2/C=C/c2ccc(C)cc2)cc(OC)c1OC | -13.4% (active) | 17% | 17.7% | 39.5% | 58.6% | 21% | 15.6% | 46.7% | 9.69% (active) | 19% | 35.6% | 11.1% | 3.22% (active) | 17.1% | -70.3% (active) | -21.3% (active) | 13.2%
